# PriA SSB inh: inhibitors of Klebsiella pneumoniae PriA binding to SSB C-terminal tail, primary screen, biochemical, AlphaScreen; PriA–SSB C-terminal tail interaction (Klebsiella pneumoniae); AlphaScreen SSBct-PriA binding, biotinylated peptide; inhibition, % at 33 µM; hit rate 0.6% among 430,000; AID 1272365, 2023; in the data active = inhibition mostly above about 37%, no sharp cut-off; inactive = mostly below about 20%;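 also: plate controls were negative control peptide for no effect and reference peptide for full effect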
# 3CLpro inhibitor: SARS-CoV 3CLpro protease inhibitors, primary screen, biochemical, quenched FRET; recombinant SARS-CoV 3CLpro, quenched FRET peptide cleavage; inhibition, % at 6 µM; hit rate 0.14% among 290,000; in the data active = inhibition above about 12%
# RecA intein inh: Mtb RecA intein splicing inhibitors, primary screen, biochemical, fluorescence, HTS; hit rate 0.75% among 290,000; cell-free RecA intein splicing; Protein RecA (Mycobacterium tuberculosis (strain ATCC 25618 / H37Rv)), P9WHJ3; inhibition, % (concentration not given with the values); AID 2221, 2009; in the data active = inhibition above about 30%;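 also: 0% = vehicle wells and 100% = reference inhibitor control wells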
# DUSP3 inh: VHR1 phosphatase inhibitors, primary screen, biochemical, absorbance, uHTS. Dual specificity protein phosphatase 3 (Homo sapiens), P51452. recombinant VHR phosphatase, pNPP absorbance. inhibition, % at 13.3 µM. hit rate 0.52% among 290,000. AID 1654, 2009; in the data active = inhibition above about 50%
# Target sequence (P51452 whole entry, looked up): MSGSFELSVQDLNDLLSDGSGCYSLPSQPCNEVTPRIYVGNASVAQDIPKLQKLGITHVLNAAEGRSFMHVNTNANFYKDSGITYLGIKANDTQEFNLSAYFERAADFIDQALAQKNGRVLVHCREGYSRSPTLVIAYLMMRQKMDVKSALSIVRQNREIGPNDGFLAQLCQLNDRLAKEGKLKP
# CCHFV vOTU inh: CCHFV vOTU protease inhibitors, primary screen, biochemical, Pep-AMC substrate, fluorescence; Crimean-Congo hemorrhagic fever virus L polyprotein viral ovarian tumor (vOTU) protease …; inhibition, % at 11.5 µM; hit rate 0.55% among 370,000; in the data active = inhibition above about 30%; also: 0% = vehicle wells with enzyme and 100% = no enzyme wells
# An asterisk follows results filed as active; . = no result shown; ! = not confirmed by another sample. Only some compounds are listed: those with a hit (about 1.7% of all), similar ones and a draw of the others.
SMILES,PriA SSB inh,3CLpro inhibitor,RecA intein inh,DUSP3 inh,CCHFV vOTU inh
COc1ccc(-c2cn3cc(Cl)ccc3n2)cc1OC,-8,1,3,53*,-62
O=C(NCc1ccccc1)Nc1c[nH]c2ccccc12,-8,.,.,.,.
CC1CCCCC1NC1=NCCCS1 (stereo not drawn),.,-3,-2,54*,.
CC(C)CS(=O)(=O)C1CN(C(=O)c2ccc(S(=O)(=O)N3CCOCC3)cc2)C1,-15,.,.,.,.
Cc1ccccc1-c1nc(C#N)c(N2CCC(C)CC2)o1,29,-1,15,-3,5
O=C(CNC(=O)/C=C/c1ccccc1)N=Nc1c(O)n(Cc2ccccc2)c2ccccc12,.,0,0,56*,-8
CCc1[nH]nc2c1C(C(C)C)C(C#N)=C(N)O2 (stereo not drawn),-5,.,3,-34,-9
Cc1nc2ccccc2n1Cc1ccc(C(=O)NCCc2ccc(F)cc2)o1,6,.,.,.,.
CN(C)CCCOc1ccc(Cl)cc1Br,51*,1,-1,10,-12
Cn1cc(-c2cccc(C(F)(F)F)c2)cc(C#N)c1=O,53*,-1,-3,6,-40
Cc1ccc(-n2nnc(C(=O)Nc3ccc(S(N)(=O)=O)cc3)c2C)cc1,0,.,.,.,.
O=c1c2c(-c3ccc([N+](=O)[O-])cc3)ccnc2[nH]n1-c1ccccc1,0,-5,9,58*,9
Cc1ccc(Nc2nc(N3CCN(c4ccc(F)cc4)CC3)nc3nccnc23)cc1Cl,2,.,.,.,.
CCc1cccc(C)c1NC(=S)NCCc1c(C)[nH]c2ccc(C)cc12,40*,0,9,-11,4
c1ccc(Nc2cccc(Nc3ccccc3)n2)cc1,72*,4,10,29,11
CCCN1CCCc2cc(CCNC(=O)C(C)(C)C)ccc21,51*,.,.,.,.
O=C(NNC(=O)C1CC(=O)N(Cc2ccccc2)C1)c1ccc(Br)cc1 (stereo not drawn),-6,0,1,57*,5
O=C(CSc1ccc(-c2ccccn2)nn1)NCCc1ccccc1,81*,.,.,.,.
NC(=S)N=Nc1c(O)[nH]c2ccccc12,20,2,5,26,1
CC(=O)N(Cc1ccccc1)c1ncc2c(n1)c(=O)c(C#N)c1ccccn12,48*,3,-146,30,-15
N#Cc1nc(COc2ccccc2)oc1N1CCCCCC1,109*!,1,3,-6,13
O=C(Nc1ccc2c(c1)OCO2)c1c[nH]c(=O)n(-c2ccc(F)cc2)c1=O,38*!,1,13,-5,9
O=C(CCl)Nc1ccccc1C(=O)Nc1ccc2c(c1)OCO2,-3,-5,38*,8,-15
CCCn1c(C)cc(C(=O)COc2ccc(C)nc2[N+](=O)[O-])c1C,10,-5,-2,54*,2
CCCN1CCCc2cc(CCNC(=O)C(=O)NCC(C)C)ccc21,25,.,.,.,.
SMILES,PriA SSB inh,3CLpro inhibitor,RecA intein inh,DUSP3 inh,CCHFV vOTU inh
N#Cc1nc(COc2ccc(Cl)cc2)oc1N1CCCCC1,95*,.,.,.,.
FC(F)(F)Oc1ccc(-n2c(-c3ccccc3)c[nH]c2=S)cc1,-4,.,.,.,.
O=C1c2ccccc2NC(c2ccco2)N1O (stereo not drawn),-2,0,-3,2,0
CCOC(=O)C1CCN(C(=O)Nc2ccc3nc(-c4ccco4)c(-c4ccco4)nc3c2)CC1,7,-4,-238,56*,.
O=C(CSc1ccc(-c2ccccn2)nn1)NCc1ccco1,71*,.,.,.,.
Cc1cc(C)cc(NC(=S)N(Cc2ccc(Br)cc2)Cc2ccc(C(=O)O)cc2)c1,11,9,15,38,8
c1ccc(-c2nnc(-c3ccco3)c(-c3ccco3)n2)nc1,114*,.,.,.,.
Fc1cccc(Cl)c1Cn1ncc2ccccc21,-20,2,2,53*,2
O=c1c2nc(N3CCOCC3)sc2c(-c2cccs2)nn1Cc1ccccc1Cl,3,.,.,.,.
O=C(CCCS(=O)(=O)c1ccc(Cl)cc1)Nc1nc(-c2ccccn2)cs1,33*,.,.,.,.
Cc1noc(C2CN(C(=O)Nc3ccc(C(F)(F)F)cc3)C2)n1,-3,.,.,.,.
O=C(Nc1ccccc1Cc1nc(-c2cnccn2)no1)c1cc2ccccc2o1,1,.,.,.,.
O=C(C1=C[C@@H](c2ccc(Br)cc2)C[C@@H](OCCCCO)O1)N1CCN(Cc2ccc3c(c2)OCO3)CC1,-7,-2,8,14,6
COc1cc(C2C(C#N)=C(N)Oc3n[nH]c(-c4ccncc4)c32)cc(OC)c1OC (stereo not drawn),6,-1,-4,38,1
O=C(CSc1cccc2cccnc12)Nc1ccc(C(=O)O)cc1,133*,.,.,.,.
COc1ccc(OCc2nc(C#N)c(N3CCCC3)o2)cc1,80*,.,.,.,.
Cc1cc(N(CCO)CCO)ccc1N=Nc1cc(F)ccc1F,75*,4,5,33,22
CCOC(=O)CSc1n[nH]c(NC(=O)c2cccc(C(F)(F)F)c2)n1,-13,-1,50*,10,-6
CCCOc1cc(Nc2ccc(NC(=O)Nc3ccc4c(c3)OCCO4)cc2)nc(C)n1,7,.,.,.,.
CCOC(=O)c1c(P(=O)(N2CCOCC2)N2CCOCC2)noc1N,-25,2,0,53*,7
O=[N+]([O-])c1cc(CN2CCCC2)ccc1Sc1ccc(Cl)cc1,43*,5,-1,31,0
O=C(NNC(=O)c1ccc([N+](=O)[O-])cc1)NC1(C(F)(F)F)Oc2ccccc2O1,-8,.,.,.,.
CC(C)(C)c1ccc(Cn2cnc(-c3ccc([N+](=O)[O-])cc3)c2)cc1,7,2,18,-12,20
COc1ccc(CCNC(=O)N2CCC[C@H](c3nnc(-c4ccsc4)o3)C2)cc1,-11,.,.,.,.
CCOC(=O)CNC(=O)CN1C(=O)CC(c2ccc(OC)c(OC)c2)S(=O)(=O)c2ccccc21 (stereo not drawn),-5,.,.,.,.
SMILES,PriA SSB inh,3CLpro inhibitor,RecA intein inh,DUSP3 inh,CCHFV vOTU inh
NC(N)=Nc1ccc(C=C2C=Cc3ccccc32)cc1,42*,.,.,.,4
c1ccc(-c2nnnc3ccccc23)cc1,8,-4,9,-2,3
CC(=O)Oc1cc2c(cc1OC(C)=O)C(=O)CCCC2,.,.,.,.,2
CCOC(=O)c1ccc(NC(=O)c2nc[nH]c2C(=O)N[C@@H](CC(C)C)C(=O)OC(C)(C)C)cc1,-4,.,-1,-1,-3
CCn1c(=N)c(S(=O)(=O)c2ccc(C)cc2)cc2c(=O)n3ccccc3nc21,.,4,-64,52*,-10
CCn1nc(NC(=O)C(C)(C)C)c2cc3cccc(C)c3nc21,-47,-3,-78,5,-7

# High-throughput results from PubChem.
